According to paper PMC6792352, “Limited Chemical Structural Diversity Found to Modulate Thyroid Hormone Receptor in the Tox21 Chemical Library” (Environmental Health Perspectives, 2019):
Where a name gives a salt, the structure may show the parent alone.

System: thyroid hormone receptor (endogenous TRα and TRβ)
Set-up: species or system GH3-TRE-Luc (rat pituitary); GH3-TRE-Luc luciferase reporter, antagonist mode against 1 nM T3, loss of signal, qHTS
Settings: antagonist mode, 1 nM T3, no GH3 cytotoxicity hit, 24 h, read-out: Average AC50 (uM) GH3-TRE-Antag

| Compound | AC50 [µM] |
| --- | --- |
| COc1ccc(N)cc1 [4-Methoxyaniline] | 89.4 |
| COc1ccc(N)cc1 [4-Methoxyaniline hydrochloride] | 81.8 |
| Oc1cc(Cl)c(Cl)cc1Cl [2,4,5-Trichlorophenol] | > 50 |
| Oc1cc(Cl)c(Cl)cc1Cl [2,4,5-Trichlorophenol sodium salt] | 77.4 |
